19 compounds from PubChem BioAssay (NCATS) can be followed below.

Assay [1] addresses Calcium and integrin-binding protein 1 (Homo sapiens) (UniProt Q99828). Kind of assay: Primary qHTS for Identification of Calcium Integrin Binding Protein 1 (CIB1) Competitor (AID 1508620).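 Further: GST tagged CIB1 binding a fluorescein labelled alphaIIb integrin peptide tracer; top concentration of the series differs between compounds; on the % scale 0 is the no-effect control and ±100 the full control effect.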 As to conditions: CIB1-GST / FITC-alphaIIb peptide fluorescence polarization; series mostly up to 57.7 µM. The gist of the method: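 CIB1-GST (1 uM final) and compound incubated 15 min at room temperature before adding FITC-alphaIIb peptide tracer (100 nM final). Competition for binding read by fluorescence polarization (ex 480, em 540) after another 15 min at room temperature.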

Assay [2] is described as follows: Primary qHTS for inhibitors of nuclear receptor binding SET domain protein 2 (NSD2) in an isogenic RCH-ACV NSD2 p.E1099K mutant (9B) (AID 1645876). Further: nearly all actives have a fitted effect of over 70% in size. Further: potency means the concentration at half of the fitted maximal effect. On activity change, negative = viability loss: on the % scale 0 is the no-effect control and ±100 the full control effect. As to conditions: RCH-ACV NSD2 E1099K (9B) viability, CellTiter-Glo, 72 h; series mostly up to 44.9 µM. Background: Quantitative high-throughput screening tests each substance at several concentrations.
Assay [3] can be described thus: Primary qHTS for inhibitors of nuclear receptor binding SET domain protein 2 (NSD2) in an RCH-ACV wild type WT cells (2C) (AID 1645877). Further: nearly all actives have a fitted effect of over 70% in size. Further: potency means the concentration at half of the fitted maximal effect. On activity change, negative = cell killing: on the % scale 0 is the no-effect control and ±100 the full control effect. As to conditions: RCH-ACV (leukaemia line) NSD2 WT (2C) viability, CellTiter-Glo, 72 h; series mostly up to 44.9 µM.
Assay [4] addresses Catechol O-methyltransferase (Homo sapiens) (UniProt P21964). As to the kind of experiment: Confirmatory Screen for Target Class Profiling of Small Molecule Inhibitors of Methyltransferases (AID 1745852). On activity change, negative = inhibition: on the % scale 0 is the no-effect control and ±100 the full control effect. As to conditions: MTase-Glo luminescence, SAH detection, recombinant enzyme; measured here: COMT max response; stronger effect = lower value.
Assay [5] addresses Guanidinoacetate N-methyltransferase (Homo sapiens) (UniProt Q14353). The description is as above. As to conditions: MTase-Glo luminescence, SAH detection, recombinant enzyme; activity change, negative = inhibition: at 57.3 µM (top of the series) unless noted.
Assay [6] addresses Nicotinamide N-methyltransferase (Homo sapiens) (UniProt P40261). The description is as above. The settings on record: MTase-Glo luminescence, SAH detection, recombinant enzyme; measured here: NNMT max response; stronger effect = lower value.
For assay [7], the target named is Phenylethanolamine N-methyltransferase (Homo sapiens) (UniProt P11086). The assay is described as above. The settings on record: MTase-Glo luminescence, SAH detection, recombinant enzyme; measured here: PNMT max response; stronger effect = lower value.
Chain of Phenylethanolamine N-methyltransferase (Homo sapiens) (P11086 whole entry, looked up): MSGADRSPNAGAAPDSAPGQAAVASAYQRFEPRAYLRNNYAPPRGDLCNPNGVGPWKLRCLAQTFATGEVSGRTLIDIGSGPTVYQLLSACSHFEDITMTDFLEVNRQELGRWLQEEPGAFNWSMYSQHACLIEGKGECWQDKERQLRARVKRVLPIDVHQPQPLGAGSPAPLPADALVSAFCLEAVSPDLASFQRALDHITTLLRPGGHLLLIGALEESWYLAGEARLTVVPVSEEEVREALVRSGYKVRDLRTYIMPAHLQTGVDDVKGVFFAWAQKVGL
Assay [8] concerns the target Rap guanine nucleotide exchange factor 3 (Homo sapiens) (UniProt O95398). As to the kind of experiment: Confirmatory qHTS for agonist of cAMP-regulated guanine nucleotide exchange factor 3 (EPAC1) (AID 1645881).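 Further: EPAC1 catalysed release of BODIPY-GDP from Rap1B seen as fluorescence loss; nearly all actives have a fitted effect of over 75% in size.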 The settings on record: EPAC1 Rap1B BODIPY-GDP exchange fluorescence, 100% = cAMP control response; series mostly up to 154 µM.
In assay [9] the target is Rap guanine nucleotide exchange factor 4 (Homo sapiens) (UniProt Q8WZA2). Kind of assay: Confirmatory qHTS for agonist of cAMP-regulated guanine nucleotide exchange factor 4 (EPAC2) (AID 1645884).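 Further: nucleotide exchange releases bodipy-GDP from Rap1 and this lowers its fluorescence; on the % scale 0 is the no-effect control and ±100 the full control effect; nearly all actives have a fitted effect of over 65% in size.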 The settings on record: EPAC2 GEF activity, Rap1B-BODIPY-GDP fluorescence, percent relative to cAMP agonist control; series mostly up to 154 µM.
Chain of Rap guanine nucleotide exchange factor 4 (Homo sapiens) (Q8WZA2 whole entry, looked up): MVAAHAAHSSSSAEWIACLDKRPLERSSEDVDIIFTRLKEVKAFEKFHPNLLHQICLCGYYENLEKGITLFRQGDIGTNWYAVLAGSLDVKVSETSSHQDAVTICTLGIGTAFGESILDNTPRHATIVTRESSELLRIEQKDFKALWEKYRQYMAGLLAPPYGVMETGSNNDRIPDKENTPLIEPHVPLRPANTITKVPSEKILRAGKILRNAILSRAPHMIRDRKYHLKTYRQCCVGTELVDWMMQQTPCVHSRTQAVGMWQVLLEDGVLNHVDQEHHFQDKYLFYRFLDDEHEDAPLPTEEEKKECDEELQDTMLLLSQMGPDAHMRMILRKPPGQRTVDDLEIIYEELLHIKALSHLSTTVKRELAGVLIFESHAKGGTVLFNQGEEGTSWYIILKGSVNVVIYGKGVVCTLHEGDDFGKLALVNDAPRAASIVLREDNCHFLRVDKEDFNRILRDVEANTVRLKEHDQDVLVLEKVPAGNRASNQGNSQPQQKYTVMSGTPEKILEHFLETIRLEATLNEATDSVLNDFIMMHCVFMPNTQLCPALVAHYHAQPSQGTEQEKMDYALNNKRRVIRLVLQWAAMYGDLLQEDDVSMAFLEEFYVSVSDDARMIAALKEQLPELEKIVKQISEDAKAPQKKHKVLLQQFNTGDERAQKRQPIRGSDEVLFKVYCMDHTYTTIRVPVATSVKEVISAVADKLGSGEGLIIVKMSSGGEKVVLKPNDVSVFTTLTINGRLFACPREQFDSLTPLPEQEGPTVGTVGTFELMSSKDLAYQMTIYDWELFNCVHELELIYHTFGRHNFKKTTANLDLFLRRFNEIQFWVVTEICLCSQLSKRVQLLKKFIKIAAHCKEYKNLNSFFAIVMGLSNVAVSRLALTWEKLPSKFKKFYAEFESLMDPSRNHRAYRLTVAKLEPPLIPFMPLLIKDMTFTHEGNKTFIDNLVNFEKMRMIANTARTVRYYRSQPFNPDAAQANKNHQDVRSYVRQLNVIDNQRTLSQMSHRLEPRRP
Assay [10] has the same target. As to the kind of experiment: Confirmatory qHTS for antagonist of cAMP-regulated guanine nucleotide exchange factor 4 (EPAC2) (AID 1645885). Further: on the % scale 0 is the no-effect control and ±100 the full control effect; nearly all actives have a fitted effect of over 25% in size. The settings on record: EPAC2 Rap1B-BODIPY-GDP exchange fluorescence, biochemical; series mostly up to 12.7 µM.

SMILES strings stand for the structures. Records with an inconclusive call do not appear. Activity calls are given as the source filed them. The call rests on the fitted dose curve; in most records, active means well fitted curve in the direction sought with a large enough effect; inconclusive means small, poorly fitted or top-dose-only effect, or another doubt; inactive means no such curve, though single readings can be large; an effect the other way counts as inactive or inconclusive.

Chain of Nicotinamide N-methyltransferase (Homo sapiens) (P40261 whole entry, looked up): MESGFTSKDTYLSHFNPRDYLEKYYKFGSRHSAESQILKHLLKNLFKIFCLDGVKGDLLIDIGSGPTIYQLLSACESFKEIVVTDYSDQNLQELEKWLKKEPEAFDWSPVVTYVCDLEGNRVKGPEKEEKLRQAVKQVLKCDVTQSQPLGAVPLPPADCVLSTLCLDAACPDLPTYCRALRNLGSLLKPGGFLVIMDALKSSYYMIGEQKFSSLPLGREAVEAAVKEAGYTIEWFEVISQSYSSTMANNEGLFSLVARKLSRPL
Chain of Calcium and integrin-binding protein 1 (Homo sapiens) (Q99828 whole entry, looked up): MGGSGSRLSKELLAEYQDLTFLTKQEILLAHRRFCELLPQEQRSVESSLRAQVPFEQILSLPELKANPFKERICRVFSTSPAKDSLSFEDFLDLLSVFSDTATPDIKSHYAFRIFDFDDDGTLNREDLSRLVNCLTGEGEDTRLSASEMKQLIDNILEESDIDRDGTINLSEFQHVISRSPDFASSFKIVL
Chain of Catechol O-methyltransferase (Homo sapiens) (P21964 whole entry, looked up): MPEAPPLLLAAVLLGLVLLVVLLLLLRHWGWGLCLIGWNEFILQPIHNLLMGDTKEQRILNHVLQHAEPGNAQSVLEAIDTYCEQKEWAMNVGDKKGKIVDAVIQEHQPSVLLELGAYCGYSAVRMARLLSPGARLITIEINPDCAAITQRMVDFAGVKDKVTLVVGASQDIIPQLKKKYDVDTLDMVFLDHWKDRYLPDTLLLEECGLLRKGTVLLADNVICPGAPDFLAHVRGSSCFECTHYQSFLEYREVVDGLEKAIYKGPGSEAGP
Chain of Rap guanine nucleotide exchange factor 3 (Homo sapiens) (O95398 whole entry, looked up): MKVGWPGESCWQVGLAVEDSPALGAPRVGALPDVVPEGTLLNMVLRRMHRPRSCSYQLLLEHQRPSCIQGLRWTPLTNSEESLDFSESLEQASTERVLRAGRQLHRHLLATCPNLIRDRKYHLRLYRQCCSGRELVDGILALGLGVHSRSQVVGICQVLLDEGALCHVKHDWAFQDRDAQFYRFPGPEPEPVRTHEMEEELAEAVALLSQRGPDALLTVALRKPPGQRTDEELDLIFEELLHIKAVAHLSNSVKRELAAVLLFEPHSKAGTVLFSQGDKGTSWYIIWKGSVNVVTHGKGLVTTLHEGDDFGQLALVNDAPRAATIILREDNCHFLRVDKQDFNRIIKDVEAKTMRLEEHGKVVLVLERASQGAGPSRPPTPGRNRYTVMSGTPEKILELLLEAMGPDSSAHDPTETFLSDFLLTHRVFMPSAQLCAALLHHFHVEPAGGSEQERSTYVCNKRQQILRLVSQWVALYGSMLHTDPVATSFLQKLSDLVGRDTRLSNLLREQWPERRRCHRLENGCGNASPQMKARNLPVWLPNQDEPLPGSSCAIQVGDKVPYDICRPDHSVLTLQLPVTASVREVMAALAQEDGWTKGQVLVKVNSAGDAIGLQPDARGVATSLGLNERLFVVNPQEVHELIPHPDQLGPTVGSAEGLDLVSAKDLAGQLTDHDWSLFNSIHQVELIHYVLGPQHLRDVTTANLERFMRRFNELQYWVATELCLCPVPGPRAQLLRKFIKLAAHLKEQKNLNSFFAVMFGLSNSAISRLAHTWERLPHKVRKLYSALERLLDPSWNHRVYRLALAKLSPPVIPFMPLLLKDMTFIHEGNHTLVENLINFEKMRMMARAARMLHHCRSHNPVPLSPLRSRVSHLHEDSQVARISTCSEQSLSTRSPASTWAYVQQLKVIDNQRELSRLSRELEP

Regarding `CC(C)(O)C1CC=C(C(=O)OC[C@H]2O[C@@H](Oc3cc(C(=O)O)cc(O)c3O)[C@H](O)[C@@H](O)[C@@H]2O)CC1` (some centres undefined), the Potency entry in [1], in assay [2] and in assay [3] was “inactive” each time. For the same compound, the activity was -82.4% in [4], -6.11% in assay [6] and -6.07% in assay [7]. In addition, the activity change, negative = inhibition in assay [5] is -6.92% [at 29.8 µM].

On to `CC(C)=C1CC2C(CCC2(C)O)C(C)(O)CC1=O` (centres undefined), for which the Potency result in assay [1], in assay [2] and in assay [3] was “inactive” in each case. Moreover, the activity in assay [4] is -78.9%; in [6], 3.19%; in [7], 3.52%. The activity change, negative = inhibition in assay [5] is 0%.

Consider `COc1cc(/C=C/C(=O)OC[C@H]2O[C@@H](OC3OC=C(C(=O)O)C4C(O)CC(C)(O)C34)[C@H](O)[C@@H](O)[C@@H]2O)cc(OC)c1O` (some centres undefined), for which the Potency entry in assay [1], in assay [2] and in assay [3] was “inactive” in each case. Moreover, the activity is -54.7% in [4], 0.931% in assay [6] and -3.81% in assay [7]. Moreover, the activity change, negative = inhibition in assay [5] was -2.09% [at 19.1 µM].

Turning to `O=c1[nH]ccc2nc(-c3ccc(CN4CCC(c5nc(-c6ccccn6)n[nH]5)CC4)cc3)c(-c3ccccc3)cc12`, the Potency result in assay [1] is “inactive”. The Potency is 32.5 nM (active) in [2] and 81.7 nM (active) in assay [3]. Further, the activity is -10.1% in assay [4], -47.8% in assay [6] and -18% in [7]. Also, in [5], the activity change, negative = inhibition was -7.59%.

`COc1c2cc(c(O[C@@H]3O[C@H](CO)[C@@H](O)[C@H](O)[C@H]3O)c1OC)CCCCC(O)CCc1ccc(O)c-2c1` (some centres undefined): the Potency result in assay [1], in [2] and in assay [3] was “inactive” throughout. For the same compound, the activity in [4] is -87.3%; in assay [6] it was -5.32%; in assay [7], -8.72%. In [5], the activity change, negative = inhibition is -7.96% [at 29.8 µM].

Take `CC(=O)OC/C(=C/C(=O)O)CC[C@@H]1C(C)=CC(=O)[C@@H]2C(C)(C)CCC[C@@]12C`: the Potency result in assay [1], in [2] and in assay [3] was “inactive” each time. For the same compound, the activity is -62.3% in [4], -1.14% in [6] and -1.13% in assay [7]. For the same compound, in [5], the activity change, negative = inhibition is 0%.

`CC1=C2CC3C(CCC3(C)O)C(C)(O)CC2OC1=O` (centres undefined): the Potency entry in [1], in assay [2] and in assay [3] was “inactive” throughout. In addition, the activity was -78.6% in assay [4], 0% in [6] and 0% in assay [7]. In addition, in [5], the activity change, negative = inhibition was 0%.

Turning to `CC1=CC(=O)C(=C(C)C)CC2C(C)(O)CCC12O` (centres undefined), the Potency entry in [1], in assay [2] and in [3] was “inactive” in each case. The activity in assay [4] was -81.2%; in [6], 2.29%; in assay [7] it was 1.07%. Further, in assay [5], the activity change, negative = inhibition is 0.373%.

For the compound `C[C@@H]1O[C@@H](OC[C@H]2O[C@@H](OCc3ccccc3)[C@H](O)[C@@H](O)[C@@H]2O)[C@H](O)[C@H](O)[C@H]1O`, the Potency result in assay [1], in [2] and in assay [3] was “inactive” in each case. The activity is -64.3% in assay [4], -3.31% in assay [6] and -2.48% in assay [7]. The activity change, negative = inhibition in assay [5] is -3.1% [at 29.8 µM].

As to `OC[C@H]1O[C@@H](OCCc2ccccc2)[C@H](O[C@@H]2OC[C@@H](O)[C@H](O)[C@H]2O)[C@@H](O)[C@@H]1O`, the Potency result in assay [1], in assay [2] and in assay [3] was “inactive” in each case. The activity was -76.4% in assay [4], 3.88% in assay [6] and -1.31% in assay [7]. Further, the activity change, negative = inhibition in [5] was 0% [at 29.8 µM].

For the compound `C=C1C[C@]23C[C@@]1(O)CC[C@H]2[C@@]12C=C[C@H](O)[C@@](C)(C(=O)O1)[C@H]2[C@@H]3C(=O)O`, the Potency result in [1], in [2] and in assay [3] was “inactive” each time. The outcome in assay [8] and in assay [9] was “inactive” each time.

For `CC1(C)CC[C@]2(C(=O)O[C@@H]3O[C@H](CO)[C@@H](O)[C@H](O)[C@H]3O)CC[C@]3(C)C(=CCC4[C@@]5(C)C[C@@H](O)[C@H](O)[C@@](C)(CO)C5[C@H](O)C[C@]43C)C2[C@@H]1O` (some centres undefined), the Potency result in assay [1], in assay [2] and in [3] was “inactive” throughout. Further, the activity in [4] is -79.3%; in [6], 4%; in [7], 3.8%. The activity change, negative = inhibition in [5] came to 0% [at 19.1 µM].

Turning to `CC1OC(OC2C(OC(=O)[C@]34CCC(C)(C)C[C@H]3C3=CCC5[C@@]6(C)CC[C@H](OC7OC(C(=O)O)C(O)C(O)C7O)C(C)(C)C6CC[C@@]5(C)[C@]3(C)CC4O)OC(CO)C2O)C(O)C(O)C1OC1OCC(O)C(O)C1O` (some centres undefined), the Potency result in assay [1] was “inactive”. For the same compound, in assay [2], the activity change, negative = viability loss was -7.94% [at 9.23 µM] (inactive). Also, the activity change, negative = cell killing in [3] was -12.2% [at 9.23 µM] (inactive). Also, the activity was -87.7% in assay [4], -6.05% in assay [6] and -8.02% in assay [7]. Besides, the activity change, negative = inhibition in assay [5] turned out to be 0% [at 19.1 µM].

As for `COc1cc(/C=C/C(=O)O[C@H]2[C@@H]3C=CO[C@@H](O[C@@H]4O[C@H](CO)[C@@H](O)[C@H](O)[C@H]4O)[C@@H]3[C@@]3(CO)O[C@@H]23)ccc1O`, the Potency result in assay [1], in [2] and in assay [3] was “inactive” throughout. Moreover, the figures for the activity in assay [4], in [6] and in assay [7] were -66.9%, 1.36% and -3.15%, respectively. Further, the activity change, negative = inhibition in [5] worked out at 0% [at 29.8 µM].

Take `COc1c(O)cc2c(c1O)C(=O)O[C@H](C)[C@H]2O`: the Potency entry in assay [1], in assay [2] and in assay [3] was “inactive” each time. Moreover, the results for the activity in assay [4], in [6] and in assay [7] were -42.1%, 0.175% and 0.108%, respectively. In assay [5], the activity change, negative = inhibition was 0.552%.

With `O=C(CCc1ccccc1)c1c(O)c([C@@H]2O[C@H](CO)[C@@H](O)[C@H](O)[C@H]2O)c(O)c([C@@H]2O[C@H](CO)[C@@H](O)[C@H](O)[C@H]2O)c1O`, the Potency result in [1], in assay [2] and in assay [3] was “inactive” throughout. Further, the activity in [4] was -89.3%; in [6] it was -0.132%; in assay [7] it was 4.21%. In addition, the activity change, negative = inhibition in [5] came out at 2.13% [at 19.1 µM].

On to `COc1cc(/C=C/C(=O)OCC2OC(OC3(CO)OC(CO)C(O)C3O)C(O)C(O)C2O)ccc1O` (centres undefined), for which the Potency entry in assay [1], in assay [2] and in assay [3] was “inactive” throughout. The activity in [4] is -68.2%; in assay [6], -1.16%; in assay [7], 3.04%. Besides, the activity change, negative = inhibition in assay [5] is -1.33% [at 29.8 µM].

Consider `CCOc1ccc(-c2cc(NC(=O)c3c(F)cccc3F)c(C(=O)O)s2)cc1`, for which the outcome in [10] was “inactive”.

In the case of `Cc1ccc([C@@H]2CC=C(C(=O)O)[C@H](c3ccc(C(C)(C)C)cc3)N2S(=O)(=O)c2ccc(C)cc2)cc1`, in [10], the outcome was “inactive”.
